Rows were chosen to be rich in hits. Some 9.3% of all compounds tested hit in one or more screens of this group.
NPC1 prom act: activators of NPC1 promoter. Huh7 NPC1 promoter luciferase reporter, 24 h. Potency, µM (series often up to 9.22 µM), without a hit: top-dose activation, hits mostly activators. 320,000 tested, 2.4% active. AID 485313; further: % of control where 0% means no effect; nearly all actives have a fitted effect of over 60% in size
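Cells: Huh7 expressing luciferase under the NPC1 promoter, 1500/well. Seeded 2 h, compound added, incubated 24 h at 37 °C. Luciferase reagent, 10 min ambient, then luminescence.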
ELG1 genotox: genotoxicity induction in ELG1-luciferase HEK293T cells; HEK293T ELG1-luciferase reporter, luminescence, 16 h; Potency, µM (series often up to 46 µM), inactives show at the top dose activity change, positive = activation, most hits filed as activators; 330,000 tested, 1.3% active; AID 504466; further: % of control where 0% means no effect; nearly all actives have a fitted effect of over 60% in size
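Quantitative HTS format in 1536-well plates. HEK293T ELG1-luciferase reporter cells receive test compound and are incubated 16 hr at 37 °C, 5% CO2; ONE-Glo added, 30 min room temperature, then luminescence read.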
ELG1 repair inh: inhibitors of ELG1-dependent DNA repair in HEK293T cells; HEK293T ELG1-luciferase reporter, luminescence, 16 h; DNA damage induced by 5-fluorouridine; Potency, µM (doses to about 46.1 µM), for the others: at the highest dose activity change, negative = inhibition, hits mostly inhibitors; 330,000 tested, 2.3% active; further: on the % scale 0 is the no-effect control and ±100 the full control effect; nearly all actives have a fitted effect of over 55% in size
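Reporter activity after DNA damage by 5-fluorouridine is monitored. Compound-treated cells incubate 16 hr at 37 °C, then ONE-Glo is added for 30 min before luminescence reading.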
FLuc modulator: inhibits or activates purified firefly luciferase, miR-21 counter-screen; purified FLuc, Km substrates, luminescence inhibition; P08659; 360,000 tested, 6.9% active; Potency, µM (series often up to 57.5 µM), inactives show top-dose activity change, negative = inhibition, actives largely listed as inhibitors; AID 588342;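 further: plate controls were vehicle for no effect and reference inhibitor for full effect; nearly all actives have a fitted effect of over 55% in size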
Target sequence (P08659 whole entry, looked up): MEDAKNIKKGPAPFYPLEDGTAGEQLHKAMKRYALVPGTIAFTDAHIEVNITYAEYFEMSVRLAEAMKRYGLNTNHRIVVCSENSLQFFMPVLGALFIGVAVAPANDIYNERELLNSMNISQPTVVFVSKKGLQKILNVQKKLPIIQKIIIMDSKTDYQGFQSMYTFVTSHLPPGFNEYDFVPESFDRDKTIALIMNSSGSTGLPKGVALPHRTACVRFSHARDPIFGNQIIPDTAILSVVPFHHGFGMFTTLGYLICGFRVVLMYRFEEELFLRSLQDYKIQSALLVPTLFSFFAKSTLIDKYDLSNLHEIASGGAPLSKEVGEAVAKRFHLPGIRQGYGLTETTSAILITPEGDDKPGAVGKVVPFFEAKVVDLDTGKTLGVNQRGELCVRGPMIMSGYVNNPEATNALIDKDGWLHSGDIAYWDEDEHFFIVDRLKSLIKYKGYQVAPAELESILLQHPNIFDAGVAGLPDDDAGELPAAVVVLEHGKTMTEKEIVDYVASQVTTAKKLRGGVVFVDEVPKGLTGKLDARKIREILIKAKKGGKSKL
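Purified P. pyralis luciferase (10nM final) with 10uM D-luciferin and 10uM ATP (Km levels) in 50mM Tris acetate pH 7.5, 10mM Mg acetate, 0.01% Tween-20, 0.05% BSA; qHTS 6-point titration, ~60 µM downward; luminescence read.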
Rab9 promoter act: Rab9 promoter activation. Huh7 Rab9 promoter-luciferase reporter, luminescence, 24 h. Potency, µM (top dose mostly 9.22 µM), for inactives: at the top dose activation, negative = inhibition, usual class: activators. 320,000 tested, 2.8% active; further: % of control where 0% means no effect; nearly all actives have a fitted effect of over 60% in size
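Luciferase signal after 10 min detection reagent at ambient indicates Rab9 promoter upregulation; stably transfected Huh7 cells were treated 24 h with compound in DMSO at 37 °C, 5% CO2.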
SMN2 splice up: increases expression of the SMN2 splice variant | HEK293 SMN2-luciferase splicing reporter, luminescence, 30-36 h | Potency, µM (highest dose often 46.1 µM), without a hit: at the highest dose activity change, positive = activation, most hits filed as activators | 210,000 tested, 2.8% active | AID 1458; further: % of control where 0% means no effect; nearly all actives have a fitted effect of over 55% in size
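qHTS luciferase splicing reporter: luminescence rises when SMN2 exon 7 is included in transfected HEK293 cells. Compound exposure lasted 30-36 h at 37C, with 4.5 mM final sodium butyrate as control, followed by a ONE-Glo read.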
* hit, by the source's call; u = inconclusive; x = not tested or not shown. The call rests on the fitted dose curve; in most records, active means well fitted curve in the direction sought with a large enough effect; inconclusive means small, poorly fitted or top-dose-only effect, or another doubt; inactive means no such curve, though single readings can be large; an effect the other way counts as inactive or inconclusive. Potency means the concentration at half of the fitted maximal effect.

SMILES	NPC1 prom act	ELG1 genotox	ELG1 repair inh	FLuc modulator	Rab9 promoter act	SMN2 splice up
CC1(c2nnc(-c3ccncc3)o2)CC(c2ccc([N+](=O)[O-])cc2)=NO1 (centres undefined)	-1%	-8%	21µM*	1%	-11%	x
COc1ccc2c(c1)O/C(=C\c1sccc1C)C2=O	u	18µM*	u	0.17µM*	u	u
Cc1ccc(NC(=O)c2ccc(N3C(=O)C4CC=C(Cl)CC4C3=O)cc2)cc1 (centres undefined)	-1%	4%	6%	-16%	-1%	7%
O=C(OC1CCCCC1)c1ccc(NC(=O)c2ccco2)cc1	u	8%	u	13µM*	3.5µM*	u
COc1ccc(/C=C/c2cc(C(=O)O)c3ccccc3n2)cc1	u	-15%	u	0.067µM*	u	x
Cc1ccc(-n2ncc3c(Nc4ccccc4C)ncnc32)cc1	x	x	x	3.4µM*	x	x
CC(CN1CCOCC1)OC(=O)COc1ccc(F)cc1 (centres undefined)	-1%	1%	4%	-1%	-9%	-2%
O=C(Nc1c(Cl)cccc1Cl)c1ccc(-c2ccccc2)cc1	21%	-1%	17%	2%	8%	-6%
COc1cccc(Nc2ncnc3ccccc23)c1	u	4.6µM*	u	11µM*	u	14µM*
CCN(CC)c1ccc(NC(=O)c2cc3c(=O)n4cccc(C)c4nc3n2C)c(C)c1	x	x	x	-2%	x	x
COc1ccc(/C=C/C(=O)c2ccc3c(c2)OCO3)cc1OC	10%	u	1%	15µM*	-1%	x
Cc1ccc(NC(=O)CCCn2nc(C)c3sc4ccccc4c3c2=O)c(Cl)c1	x	x	x	6µM*	x	x
Cn1c(=NC(=O)C(C)(C)C)sc2cccc(F)c21	-6%	9%	u	u	1%	x
Cc1cccc(NC(=O)CN2C(=O)S/C(=C\c3ccc(-c4cccc(C(=O)O)c4C)o3)C2=O)c1	-2%	0%	-2%	19µM*	6%	28%
CCOC(=O)c1c(NC(=O)CN2CCCCC2)sc2c1CCN(C(=O)OCC)C2	-8%	-6%	u	-1%	-18%	-39%
CCc1ccc2c(COC(=O)c3n[nH]c4ccccc34)cc(=O)oc2c1	u	u	u	5.4µM*	u	u
CCn1ccnc1CN(C)C(=O)c1cc(COc2ccc(OC)c3ccccc23)on1	-6%	-4%	-5%	4%	6%	x
COC(=O)c1c(N2C(=O)[C@H]3[C@@H](C2=O)[C@]2(C(=O)Nc4c2ccc(C)c4C)N2CCC[C@@H]32)sc(C)c1C	1%	-1%	6.5µM*	-2%	-4%	22%
O=C(CN1CCN(C(=O)c2cncn2-c2ccc(F)cc2)CC1)Nc1ccccc1C(F)(F)F	3%	3%	5%	x	-1%	x
O=c1cc(-c2ccccc2Cl)oc2cccc(O)c12	2%	12%	23%	-18%	-1%	15%
N#CCSc1nnc2c(Cl)cc(Cl)cn12	-3%	0%	7%	1%	11%	-4%
O=c1cc(CSc2nnc(COc3ccc(Cl)cc3)o2)c2ccccc2[nH]1	-3%	-11%	u	0%	-2%	-28%
NNC(=O)c1cc2c(ccc3ccccc32)o1	-2%	0%	15%	-18%	-2%	-3%
CCc1ccccc1NC(=S)N1CCN(c2ccccn2)CC1	0%	1%	3%	3%	-3%	6%
Cc1ccc(-n2nc3ccc(NC(=O)c4cccc([N+](=O)[O-])c4C)cc3n2)cc1	-7%	8%	u	u	-13%	11%
Cc1cccc(C)c1-n1ncc(C(=O)NCCN2CCOCC2)c1C1CCN(C(=O)OC(C)(C)C)CC1	x	x	x	-2%	x	x
O=C1C=C(N(CCO)Cc2ccccc2)c2ccccc2C1=O	-34%	-9%	8.2µM*	-15%	-41%	-74%
